# HTR5A inv ctr = HTR5A inverse agonists in luminescence cell assay, primary screen, counter-screen for OPRM1-OPRD1 heterodimer inverse agonist project, full-deck HTS. HTR5A cell line, inverse agonism. inhibition, % at 9.3 µM. hit rate 0.083% among 340,000. AID 504634, 2011; in the data active = inhibition mostly above about 23%, no sharp cut-off; inactive = mostly below about 18%;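 also: 0% = cells with DMSO and 100% = no-cell wells with DMSO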
# HTR2A ag = mouse Htr2a agonists via beta-arrestin recruitment, primary screen, cell-based, luminescence; hit rate 0.66% among 360,000; CHO-K1 mHTR2A beta-arrestin complementation; percent of 30 µM serotonin response; activation, % at 7.6 µM; AID 624169, 2012; 5-hydroxytryptamine receptor 2A (Mus musculus), P35363;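 active = activation above a run cutoff, the mean activation of all tested compounds plus 3 SD, cut at about 14% in these data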;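 also: 0% = plate median of compound wells and 100% = 30 µM serotonin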
# Target sequence (P35363 whole entry, looked up): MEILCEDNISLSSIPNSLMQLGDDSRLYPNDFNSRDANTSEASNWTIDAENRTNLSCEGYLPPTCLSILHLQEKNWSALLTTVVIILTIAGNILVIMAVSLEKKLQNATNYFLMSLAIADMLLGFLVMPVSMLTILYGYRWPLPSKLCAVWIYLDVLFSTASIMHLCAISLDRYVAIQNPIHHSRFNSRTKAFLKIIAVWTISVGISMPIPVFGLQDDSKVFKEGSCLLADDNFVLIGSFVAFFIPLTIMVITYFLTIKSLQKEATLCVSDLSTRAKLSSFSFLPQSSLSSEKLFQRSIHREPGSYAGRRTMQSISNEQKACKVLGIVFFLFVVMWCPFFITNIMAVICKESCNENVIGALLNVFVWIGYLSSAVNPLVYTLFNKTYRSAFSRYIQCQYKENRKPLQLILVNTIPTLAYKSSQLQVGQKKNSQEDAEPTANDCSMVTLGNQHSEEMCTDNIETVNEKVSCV
# OPRM1-OPRD1 inv = inverse agonists of MOR-DOR heterodimerization, primary screen, cell-based, luminescence; hit rate 0.21% among 340,000; Mu-type opioid receptor (Homo sapiens) + Delta-type opioid receptor (Homo sapiens), …; cell-based MOR-DOR heterodimer luminescence, inverse agonism; inhibition, % at 9.3 µM; in the data active = inhibition above about 22%, passing the limit was not always enough;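 also: 0% = cells with DMSO and 100% = wells without cells with DMSO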
# HTR5A ag = HTR5A agonists in luminescence cell assay, primary screen, counter-screen for OPRM1-OPRD1 heterodimer agonist project, full-deck HTS; 5-hydroxytryptamine receptor 5A (Homo sapiens), P47898; cell-based; activation, % at 9.3 µM; hit rate 0.61% among 340,000; AID 504692, 2011; in the data active = activation mostly above about 9.5%, no sharp cut-off; inactive = mostly below about 7.6%;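 also: 0% = cells with vehicle only and 100% = reference agonist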
# OPRM1-OPRD1 ag = agonists of OPRM1-OPRD1 heterodimerization, primary screen, cell-based, luminescence; Mu-type opioid receptor (Homo sapiens) + Delta-type opioid receptor (Homo sapiens), …; cells; activation, % at 9.3 µM; hit rate 0.3% among 340,000; AID 504326, 2011; in the data active = activation above about 18%;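 also: 0% = vehicle-treated cells and 100% = reference agonist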
# sPLA2-III inh = human group III sPLA2 inhibitors, primary screen, biochemical, QFRET, BODIPY PC-A2 liposome substrate; AID 743126, 2013; Group 3 secretory phospholipase A2 (Homo sapiens), Q9NZ20; inhibition, % at 12.2 µM; QFRET BODIPY PC-A2 liposome hydrolysis, fluorescence; hit rate 0.56% among 370,000;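 active = inhibition above mean plus 3 SD of compounds lying within the high and low control bounds, cut at about 19% in these data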;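 also: 0% = median of test compound wells and 100% = no enzyme DMSO wells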
# OPRM1 ag = OPRM1 agonists via beta-arrestin recruitment, confirmation, counter-screen for mouse HTR2A agonist project, cell-based, luminescence, single concentration. shares compounds with HTR2A ag. U2OS OPRM1 beta-arrestin PathHunter; DMSO 0%, DAMGO 9.3 µM 100%. activation, % at 9.3 µM. hit rate 5.3% among 2,300. AID 624380, 2012;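 active = mean activation above the mean of DMSO-only wells plus 3 SD, cut at about 0.5% in these data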
# m5-HT2A ag conf = mouse HTR2A agonists, beta-arrestin recruitment, confirmation, cell-based, luminescence, CHO-K1 PathHunter, triplicate. shares compounds with HTR2A ag. DMSO 0%, 30 µM serotonin 100%. activation, % at 7.6 µM. hit rate 19% among 2,300;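 active = mean activation across triplicates above the hit threshold derived in the original primary screen, cut at about 15% in these data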
# The depositor's hits bear a star; x = no result shown; ! = not active in a repeat. The list is not random: actives were taken first. Their share in the collection is about 2.2%.
SMILES,HTR5A inv ctr,HTR2A ag,OPRM1-OPRD1 inv,HTR5A ag,OPRM1-OPRD1 ag,sPLA2-III inh,OPRM1 ag,m5-HT2A ag conf
O=C(COC(=O)CNC(=O)C1CCCCC1)Nc1cc(C(F)(F)F)ccc1Cl,13,-2,-12,-5,2,0,x,x
Cc1cccc2nc(-c3cccc(NC(=O)c4ccc(Cl)cc4)c3)cn12,-37,22*,-9,14,2,-20,-1,-4
COc1ccc(N(C)S(=O)(=O)c2cccc(C(=O)Nc3nc(C)c(C(C)=O)s3)c2)cc1,1,16*,7,-1,-2,10,0,5
NC(CSCc1ccccc1Cl)C(=O)O (stereo not given),9,-2,-4,-4,1,9,x,x
CCCCNC(=O)C[C@H]1C[C@@]2(C(=O)OC)C(=C[C@H](C3CCCC3)O[C@@H]2C)N(Cc2cccc3ccccc23)C1=O,x,x,x,x,x,-11,x,x
COc1cc(/C=C/C(=O)OCC(=O)NC(C)c2ccccc2)cc(OC)c1OC (stereo not given),3,15*,9,-1,-2,2,0,9
Cc1nc2ccccc2c(=O)n1/N=C/c1cccnc1,11,15*,0,-2,0,2,-1,-1
CCc1ccc(OCC(O)CN2CCN(c3ccccc3)CC2)cc1 (stereo not given),-11,15*!,-65,3,13,6,0,29*
Cc1cccc(NC(=S)N(CCN(C)C)C(C)c2cccnc2)c1 (stereo not given),24,1,3,-3,-1,13,x,x
COC(=O)[C@]12C[C@H](CC(=O)NCCc3ccccc3OC)C(=O)N(CCC3=CCCCC3)C1=C[C@H](COCc1ccccc1)O[C@@H]2C,x,x,x,x,x,-13,x,x
CC(=O)N1N=C(c2c(-c3ccccc3)c3cc(Br)ccc3[nH]c2=O)CC1c1ccco1 (stereo not given),-8,24*,-6,3,1,-20,0,30*
CC(C)c1ccc(O)c(NC(=O)c2cccnc2)c1,-6,-1,15,5,-3,0,x,x
Brc1ccc(N2O[C@H]3C=C[C@@H]2C3)nc1,x,x,x,x,x,-13,x,x
CCCn1c(N)cc(=O)n(CCC)c1=O,-10,16*,6,0,-1,5,-1,-5
COc1ccc(NC(=O)CC2C(=O)N(Cc3ccccc3)C(=S)N2CCN2CCOCC2)cc1 (stereo not given),-4,3,-5,1,1,-43,x,x
O=C(NS(=O)(=O)c1ccc(Cl)cc1)c1ccccc1,-1,15*,6,9,-1,-2,0,0
Cc1ccc(NC(=O)C2CCN(c3nnc(-n4cccc4)s3)CC2)cc1C,x,x,x,x,x,-2,x,x
Fc1ccc(NC(=S)Nc2ccccc2OC(F)F)cc1Cl,-22,-2,-5,-1,1,-4,x,x
CCCn1c(SCC(=O)NCCc2ccc(Cl)cc2Cl)n[nH]c1=O,-14,16*,-4,-2,1,-2,0,0
Cc1nn(CCC(=O)NNC(=O)Nc2ccccc2F)c(C)c1[N+](=O)[O-],x,x,x,x,x,0,x,x
COc1ccc(NC(=O)C2CCCN2S(=O)(=O)c2ccc3c(c2)C(C)(C)C(=O)N3C)cc1 (stereo not given),x,34*,x,x,x,-2,0,-3
Cc1ccc(S(=O)(=O)N2CCN(C(=O)CSCc3ccc(C(C)C)cc3)CC2)cc1,-6,15*,-20,-1,5,-17,0,-2
c1cnc(N2CCN(Cc3ccc4c(c3)OCO4)CC2)nc1,0,42*,11,-2,-2,-9,0,169*
COc1ccc(/C=N/NC(=O)c2ccc(NC(=O)C3CCCCC3)cc2)cc1O,10,20*,21,-1,-4,-1,-1,-3
C=CCn1c(SCC(=O)NCC2CCCO2)nc2c([nH]c3ccccc32)c1=O (stereo not given),15,2,14,-1,-3,0,x,x
SMILES,HTR5A inv ctr,HTR2A ag,OPRM1-OPRD1 inv,HTR5A ag,OPRM1-OPRD1 ag,sPLA2-III inh,OPRM1 ag,m5-HT2A ag conf
Cc1ccc(N2C(=O)C(Cl)=C(N3CCN(C)CC3)C2=O)c(C)c1,1,-6,-10,2,2,0,x,x
CC(C)(C)c1ccc(-c2cn(C[C@H](Cc3ccccc3)n3c(=O)c4ccccc4n3Cc3ccco3)nn2)cc1,x,x,x,x,x,7,x,x
COc1ccc(S(=O)(=O)N2CCCCC2)cc1NC(=O)c1ccc(OC)c(OC)c1,9,15*,6,-4,-1,0,-1,-4
CC(Cc1c[nH]c2ccccc12)NC(=O)OCCCl (stereo not given),-7,20*,17,5,-3,-2,-1,-1
OCC1(Cc2cccc(C(F)(F)F)c2)CCN(Cc2cc3ccccc3o2)CC1,-12,24*,-30,4,6,-13,0,64*
Cc1ccc(NC(=O)CN2C(=O)c3ccccc3S2(=O)=O)c(C)c1,10,18*,5,-4,-1,10,0,-2
COC(=O)c1cc(C(c2ccccc2O)C2CCCO2)n2cccc(C(C)(C)C)c12 (stereo not given),x,x,x,x,x,2,x,x
c1ccc(N2CCN(Cc3ccc4c(c3)OCO4)CC2)nc1,x,32*,x,x,x,10,-1,113*
Cc1nc2cc(Oc3nc(NCCN(C)C)nc4ccsc34)ccc2s1,x,34*,x,x,x,-11,-1,4
CC1CCc2c(nc3sc4c(c3c2N)CCCC4)C1 (stereo not given),3,-7,-34,-1,5,-1,x,x
CC(C)C[C@H]1COc2cc(Br)ccc2S(=O)(=O)N1Cc1cn(Cc2ccc(C(F)(F)F)cc2)nn1,x,x,x,x,x,10,x,x
OCCCN=C1CCCc2c1[nH]c1ccc(Cl)cc21,-11,-3,2,5,0,-2,x,x
O=C(OCc1cn(Cc2cccc(F)c2)nn1)N1CCOCC1,x,x,x,x,x,7,x,x
CC(C)(C)c1ccc(NC(=O)C2=CC=CN3CCS(=O)(=O)N=C23)cc1,3,0,8,2,-2,11,x,x

# Compound activity from PubChem BioAssay.
